Here are results for eight compounds from PubChem BioAssay (NCI).

This is part of a sample that, as a whole, favours compounds with a hit. Of some 83,000 tested, about 20% had one in any assay.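 Step 1: grow cells in 96-well plates. Step 2: add test compound at a single concentration. Step 3: incubate 48 h. Step 4: record percent growth.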 Unmarked numbers belong to inactive results. Active and inactive are the calls of the source. The calls were made as follows: active = growth percent below 10; inactive = the rest.

Test systems include NCI-H23 lung; NCI-H226 lung; NCI-H322M lung; HOP-62 NSCLC; NCI-H460 lung; HOP-92 NSCLC; NCI-H522 lung; A549/ATCC NSCLC; 786-0 renal; COLO 205 colon; DU-145 prostate; K-562 leukemia; MALME-3M melanoma; MDA-MB-231 breast; RXF 393 renal; SF-268 CNS; SF-295 CNS; SF-539 CNS; UACC-257 melanoma; M14 melanoma.
Common to all, as to test: NCI-60 one-dose screen, 48 h (100 = growth as untreated, 0 = no growth, -100 = all killed)
Conditions in all cases: 10 µM unless noted

In the case of `S=C(Sc1ccc(Cl)cc1)Sc1ccc(Cl)cc1`, the growth was 21.8% in the test with NCI-H23 lung; -52.5% (active) in the test with NCI-H226 lung; 106% in the test on NCI-H322M lung; 47.9% in the test on HOP-62 NSCLC; 67.1% in the test on NCI-H460 lung; -4.66% (active) in the test on HOP-92 NSCLC. Further, the growth with NCI-H522 lung is -83% (active); with A549/ATCC NSCLC, 45.5%; with 786-0 renal it was -14.5% (active); with COLO 205 colon, -54% (active); with DU-145 prostate, 17.2%; in the test with K-562 leukemia it was -44% (active). Also, the growth was -52.8% (active) with MALME-3M melanoma; -29.5% (active) in the test with MDA-MB-231 breast; -85.5% (active) in the test on RXF 393 renal; -1.56% (active) with SF-268 CNS; 66% in the test with SF-295 CNS; 37.6% in the test on SF-539 CNS. Further, the growth is 88% with UACC-257 melanoma and -45.1% (active) in the test with M14 melanoma.
Take `Nc1nc(N)nc(N2CCCCC2)n1`: the growth is 107% with NCI-H23 lung; 103% in the test on NCI-H226 lung; 94.4% in the test with NCI-H322M lung; 104% in the test on HOP-62 NSCLC; 103% with NCI-H460 lung; 96.6% in the test on HOP-92 NSCLC. In addition, the growth was 100% in the test on NCI-H522 lung; 104% in the test on A549/ATCC NSCLC; 102% with 786-0 renal; 108% in the test with COLO 205 colon; 107% in the test with DU-145 prostate; 105% in the test with K-562 leukemia. In addition, the growth in the test with MALME-3M melanoma was 96.3%; with MDA-MB-231 breast, 96.5%; in the test on RXF 393 renal it was 105%; with SF-268 CNS, 107%; in the test on SF-295 CNS it was 113%; in the test with SF-539 CNS, 97.6%. The results for the growth with UACC-257 melanoma and with M14 melanoma were 101% and 111%, respectively.
Regarding `CCCCN(C=S)CCCC`, the growth in the test on NCI-H23 lung is 103%; in the test on NCI-H226 lung, 87.4%; in the test on NCI-H322M lung it was 105%; in the test with HOP-62 NSCLC it was 81.3%; in the test on NCI-H460 lung, 101%; with HOP-92 NSCLC, 93.8%. Moreover, the growth in the test on NCI-H522 lung was 91.6%; in the test with A549/ATCC NSCLC, 86.4%; with 786-0 renal, 101%; in the test on COLO 205 colon, 99.1%; in the test with DU-145 prostate, 112%; in the test with K-562 leukemia, 113%. Also, the growth was 101% in the test on MALME-3M melanoma; 104% in the test with MDA-MB-231 breast; 101% in the test on RXF 393 renal; 105% in the test on SF-268 CNS; 99.1% with SF-295 CNS; 99.6% with UACC-257 melanoma. The growth with M14 melanoma is 94.8%.
In the case of `O=C(NC(=S)N1CC=CCC1)c1ccccc1`, the growth in the test with NCI-H23 lung was 107%; in the test on NCI-H226 lung, 104%; with NCI-H322M lung, 116%; with HOP-62 NSCLC, 109%; in the test on NCI-H460 lung, 113%; with HOP-92 NSCLC, 104%. The growth with NCI-H522 lung is 77.3%; with A549/ATCC NSCLC, 103%; in the test on 786-0 renal it was 111%; in the test with COLO 205 colon, 118%; in the test on DU-145 prostate, 129%; in the test with K-562 leukemia, 111%. Besides, the growth is 100% in the test with MALME-3M melanoma; 104% with MDA-MB-231 breast; 128% in the test with RXF 393 renal; 108% with SF-268 CNS; 111% with SF-295 CNS; 105% in the test with UACC-257 melanoma. Also, the growth in the test on M14 melanoma was 95.8%.
As to `COC(c1ccc2c(c1)OCO2)C(C)Br` (stereo unspecified), the growth is 95.2% with NCI-H23 lung; 93.1% in the test on NCI-H226 lung; 100% in the test with NCI-H322M lung; 82.8% in the test with HOP-62 NSCLC; 104% in the test with NCI-H460 lung; 74.9% in the test with HOP-92 NSCLC. The growth with NCI-H522 lung was 84.6%; with A549/ATCC NSCLC, 94%; in the test on 786-0 renal, 112%; with COLO 205 colon, 94.5%; with DU-145 prostate it was 109%; with K-562 leukemia, 87.3%. For the same compound, the growth in the test with MALME-3M melanoma was 98.3%; with MDA-MB-231 breast, 94.8%; in the test with RXF 393 renal it was 99.9%; in the test on SF-268 CNS, 107%; with SF-295 CNS it was 101%; in the test with SF-539 CNS, 92.5%. Further, the growth with M14 melanoma is 97.1%.
Consider `NC(CO)(CO)c1ccccc1`, for which the growth was 99.1% in the test with NCI-H23 lung; 96.6% in the test on NCI-H226 lung; 101% in the test on NCI-H322M lung; 100% in the test with HOP-62 NSCLC; 99.1% in the test on NCI-H460 lung; 88.1% with HOP-92 NSCLC. The growth is 95.3% in the test on NCI-H522 lung; 100% in the test with A549/ATCC NSCLC; 106% with 786-0 renal; 103% in the test on COLO 205 colon; 101% in the test with DU-145 prostate; 111% in the test with K-562 leukemia. For the same compound, the growth in the test on MALME-3M melanoma was 105%; with MDA-MB-231 breast, 111%; in the test on RXF 393 renal, 101%; in the test with SF-268 CNS it was 97.6%; in the test on SF-295 CNS, 104%; in the test on SF-539 CNS it was 104%. For the same compound, the growth with UACC-257 melanoma is 96.5%; with M14 melanoma it was 94.9%.
For the compound `Nc1ccc2ccccc2c1-c1c(N)ccc2ccccc12`, the growth with NCI-H23 lung is 41.6%; with NCI-H226 lung, 73.5%; in the test on NCI-H322M lung it was 39.7%; with HOP-62 NSCLC, 43%; with NCI-H460 lung it was 20.2%; in the test on HOP-92 NSCLC it was 52.9%. Besides, the growth with NCI-H522 lung was 37.1%; in the test on A549/ATCC NSCLC, 19.9%; in the test on 786-0 renal, 49.3%; with COLO 205 colon, 5.44% (active); in the test on DU-145 prostate, 25.8%; with K-562 leukemia it was 18.7%. Also, the growth was 42.4% with MALME-3M melanoma; 43% with MDA-MB-231 breast; 6.23% (active) in the test on RXF 393 renal; 54.1% in the test with SF-268 CNS; 13.8% in the test with SF-295 CNS; 18% in the test on UACC-257 melanoma. The growth with M14 melanoma was 19.5%.
For `Cc1ccc(S(=O)(=O)NC(=O)NCCSSCCNC(=O)NS(=O)(=O)c2ccc(C)cc2)cc1`, the growth was 102% in the test with NCI-H23 lung; 91% in the test with NCI-H226 lung; 101% in the test on NCI-H322M lung; 105% with HOP-62 NSCLC; 103% in the test on NCI-H460 lung; 92.2% in the test on HOP-92 NSCLC. In addition, the growth is 94.9% in the test on NCI-H522 lung; 100% in the test with A549/ATCC NSCLC; 104% with 786-0 renal; 129% with COLO 205 colon; 110% with DU-145 prostate; 103% in the test on K-562 leukemia. Besides, the growth is 97.3% in the test with MALME-3M melanoma; 116% with MDA-MB-231 breast; 102% in the test with RXF 393 renal; 102% with SF-268 CNS; 95.3% in the test with SF-295 CNS; 87.5% in the test on SF-539 CNS. The growth with UACC-257 melanoma is 89.1%; in the test on M14 melanoma, 111%.
